Data reported in PubChem BioAssay (Tox21).
A number with no mark means an inactive call. Results filed as inconclusive are left out. Where a call stands in place of a potency, no number is given. Activity calls are given as the source filed them. Unless noted, calls come from the whole dose curve.

What was measured:
[1] = Nuclear factor erythroid 2-related factor 2/antioxidant responsive element (Nrf2/ARE) small molecule agonists: qHTS cell viability counter screen in human keratinocytes (AID 1919968; active = well fitted curve in the direction sought with a large enough effect in the repeat runs; an effect the other way counts as inactive or inconclusive; note: nearly all actives have a fitted effect of over 55% in size; note: potency is the fitted concentration of half-maximal effect)
In short: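 KeratinoSens HaCaT cells, 1,500/well, preincubated 5 h, then exposed to compounds in DMSO for 23 h at 37 C/5% CO2. Viability read as CellTiter-Fluor fluorescence after 1 h, in the same wells as the ARE-luciferase read.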

[2] = Nuclear factor erythroid 2-related factor 2/antioxidant responsive element (Nrf2/ARE) small molecule agonists: luciferase reporter gene qHTS assay in human keratinocytes (AID 1919969); note: nearly all actives have a fitted effect of over 35% in size
[3] = target: Gonadotropin-releasing hormone receptor (Homo sapiens) (UniProt P30968); assay: Human gonadotropin-releasing hormone receptor (GnRHR) small molecule agonists, calcium flux assay in GnRHR-HEK293 cells (AID 1920063); note: nearly all actives have a fitted effect of over 35% in size
Sequence of Gonadotropin-releasing hormone receptor (Homo sapiens) (P30968 whole entry, looked up): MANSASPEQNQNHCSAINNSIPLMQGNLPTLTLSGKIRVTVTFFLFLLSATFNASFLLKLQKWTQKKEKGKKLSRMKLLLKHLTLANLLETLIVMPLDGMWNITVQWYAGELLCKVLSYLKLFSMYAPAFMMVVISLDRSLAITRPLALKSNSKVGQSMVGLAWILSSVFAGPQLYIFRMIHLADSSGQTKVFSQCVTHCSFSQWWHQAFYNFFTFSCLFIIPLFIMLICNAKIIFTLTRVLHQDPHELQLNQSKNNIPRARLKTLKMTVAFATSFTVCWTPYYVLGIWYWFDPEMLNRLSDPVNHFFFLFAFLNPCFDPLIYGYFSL
In short: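 HEK293 cells stably expressing human GnRHR were dye-loaded for 1 h at 37 C. Compound was added in agonist mode and fluorescence (Ex/Em 480/540) recorded kinetically for 3 min. Fifteen concentrations, triplicates.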

[4] = target: KiSS-1 receptor (Homo sapiens) (UniProt Q969F8); assay: Human kisspeptin (KISS1R) small molecule agonists, calcium flux assay in KISS1R-HEK293 cells (AID 1920064; active = well fitted curve in the direction sought with a large enough effect in the repeat runs; an effect the other way counts as inactive or inconclusive)
Sequence of KiSS-1 receptor (Homo sapiens) (Q969F8 whole entry, looked up): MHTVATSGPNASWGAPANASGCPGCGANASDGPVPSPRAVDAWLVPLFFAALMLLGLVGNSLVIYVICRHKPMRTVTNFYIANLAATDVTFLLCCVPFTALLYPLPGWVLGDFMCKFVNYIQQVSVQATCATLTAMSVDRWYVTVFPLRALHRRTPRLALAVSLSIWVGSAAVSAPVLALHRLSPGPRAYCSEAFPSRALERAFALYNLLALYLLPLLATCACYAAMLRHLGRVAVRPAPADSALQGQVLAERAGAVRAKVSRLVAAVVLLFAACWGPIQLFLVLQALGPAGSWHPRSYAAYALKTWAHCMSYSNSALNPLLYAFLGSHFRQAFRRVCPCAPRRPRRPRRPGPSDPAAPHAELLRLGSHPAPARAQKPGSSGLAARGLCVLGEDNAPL
In short: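 HEK293 cells stably expressing human KISS1R were loaded with calcium dye for 1 h at 37 C, then given compound; fluorescence (Ex/Em 480/540) was read kinetically for 3 min. Fifteen concentrations, triplicate.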

[5] = G protein-coupled receptor (GPCR) small molecule agonists, calcium flux assay: HEK293 wild type cell line counter screen (AID 1920065)
In short: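 Wild-type HEK293 cells plated 18 h, loaded with calcium dye 1 h at 37 C, then compounds added in agonist mode (ATP as positive control). Kinetic fluorescence Ex/Em 480/540 recorded 3 min at 1 sec intervals; 15 concentrations, triplicate.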

[6] = p53 small molecule agonists, cell-based qHTS assay: qHTS cell viability counter screen (AID 1963581); note: nearly all actives have a fitted effect of over 45% in size
In short: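 p53RE-bla HCT-116 cells, compounds added 5 h after plating and incubated 16 h at 37 C. Cytotoxicity measured in the same wells as intracellular ATP by CellTiter-Glo luminescence after 30 min at room temperature.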

[7] = p53 small molecule agonists, cell-based qHTS assay (AID 1963582; active = well fitted activation curve with a large enough effect in the signal ratio in the repeat runs, not every such curve was filed as active; the % refers to the signal ratio)
In short: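 p53RE-bla reporter cells, compounds added in DMSO after 5 h plating, incubated 16 h at 37 C. Beta-lactamase read via 2 h room-temperature LiveBLAzer B/G FRET substrate, fluorescence intensity.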

[8] = target: 5-hydroxytryptamine receptor 2A (Homo sapiens) (UniProt P28223); assay: 5-hydroxytryptamine receptor 2A (HTR2A) small molecule antagonists, cell-based qHTS assay (AID 1963586); note: nearly all actives have a fitted effect of over 45% in size
Sequence of 5-hydroxytryptamine receptor 2A (Homo sapiens) (P28223 whole entry, looked up): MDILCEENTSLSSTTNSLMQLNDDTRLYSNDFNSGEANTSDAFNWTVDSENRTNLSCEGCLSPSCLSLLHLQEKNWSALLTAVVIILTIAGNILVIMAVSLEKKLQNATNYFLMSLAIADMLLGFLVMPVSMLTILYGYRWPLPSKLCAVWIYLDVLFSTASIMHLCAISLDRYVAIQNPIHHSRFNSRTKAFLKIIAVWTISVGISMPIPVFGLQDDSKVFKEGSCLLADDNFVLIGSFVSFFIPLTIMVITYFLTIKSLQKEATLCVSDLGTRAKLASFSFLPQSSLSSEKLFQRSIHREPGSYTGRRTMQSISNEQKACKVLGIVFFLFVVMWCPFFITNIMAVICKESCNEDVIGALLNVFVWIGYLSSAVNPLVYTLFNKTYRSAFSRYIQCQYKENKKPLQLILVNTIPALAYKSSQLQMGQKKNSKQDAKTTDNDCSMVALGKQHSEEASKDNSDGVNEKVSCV
In short: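 Antagonist-mode intracellular calcium assay: DOI (4 nM) added after 5 min compound pre-incubation at room temperature to dye-loaded HTR2A-CHO cells. Fluorescence followed for 3 min, sampled every second.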

[9] = target: 5-hydroxytryptamine receptor 2A (Homo sapiens) (UniProt P28223); assay: 5-hydroxytryptamine receptor 2A (HTR2A) small molecule agonists, cell-based qHTS assay (AID 1963587); note: nearly all actives have a fitted effect of over 30% in size
In short: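 CHO cells stably expressing human HTR2A, plated 18 h, loaded with calcium dye 1 h at 37 C. Agonist mode: compounds added and intracellular calcium fluorescence recorded kinetically for 2 min at 1 sec intervals.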

[10] = target: Muscarinic acetylcholine receptor M1 (Homo sapiens) (UniProt P11229); assay: Cholinergic receptor muscarinic 1 (CHRM1) small molecule antagonists, cell-based qHTS assay (AID 1963588); note: nearly all actives have a fitted effect of over 40% in size
Sequence of Muscarinic acetylcholine receptor M1 (Homo sapiens) (P11229 whole entry, looked up): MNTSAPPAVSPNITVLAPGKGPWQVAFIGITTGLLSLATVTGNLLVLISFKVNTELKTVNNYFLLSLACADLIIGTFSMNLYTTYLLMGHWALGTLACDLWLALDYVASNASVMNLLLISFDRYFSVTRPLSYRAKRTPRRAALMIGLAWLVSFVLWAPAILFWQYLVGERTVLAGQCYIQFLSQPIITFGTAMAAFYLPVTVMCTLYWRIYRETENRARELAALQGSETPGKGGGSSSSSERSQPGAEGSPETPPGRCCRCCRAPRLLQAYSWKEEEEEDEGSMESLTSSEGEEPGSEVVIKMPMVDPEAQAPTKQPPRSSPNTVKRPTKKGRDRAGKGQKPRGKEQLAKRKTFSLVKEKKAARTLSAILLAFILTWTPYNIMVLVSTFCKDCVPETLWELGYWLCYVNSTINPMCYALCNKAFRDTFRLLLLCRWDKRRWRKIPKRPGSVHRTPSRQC
In short: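 CHRM1-CHO calcium-flux assay, antagonist mode. Cells were seeded 18 h, dye-loaded 1 h at 37 C and given compound for 5 min at RT, then acetylcholine was added at 50nM. FDSS fluorescence was read 3 min; 15 concentrations, three runs.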

[11] = target: Muscarinic acetylcholine receptor M1 (Homo sapiens) (UniProt P11229); assay: Cholinergic receptor muscarinic 1 (CHRM1) small molecule agonists, cell-based qHTS assay (AID 1963589); note: nearly all actives have a fitted effect of over 35% in size
In short: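 CHO cells stably expressing human CHRM1 were loaded with calcium dye for 1 h at 37 C, then compound was added in agonist mode. Intracellular calcium fluorescence was followed kinetically at 1 s intervals. Fifteen concentrations were tested in three independent runs.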

[12] = target: Beta-2 adrenergic receptor (Homo sapiens) (UniProt P07550); assay: Adrenergic beta2 receptor (ADRB2) small molecule antagonists, cell-based qHTS assay (AID 1963592); note: series mostly up to about 92 µM; nearly all actives have a fitted effect of over 50% in size
Sequence of Beta-2 adrenergic receptor (Homo sapiens) (P07550 whole entry, looked up): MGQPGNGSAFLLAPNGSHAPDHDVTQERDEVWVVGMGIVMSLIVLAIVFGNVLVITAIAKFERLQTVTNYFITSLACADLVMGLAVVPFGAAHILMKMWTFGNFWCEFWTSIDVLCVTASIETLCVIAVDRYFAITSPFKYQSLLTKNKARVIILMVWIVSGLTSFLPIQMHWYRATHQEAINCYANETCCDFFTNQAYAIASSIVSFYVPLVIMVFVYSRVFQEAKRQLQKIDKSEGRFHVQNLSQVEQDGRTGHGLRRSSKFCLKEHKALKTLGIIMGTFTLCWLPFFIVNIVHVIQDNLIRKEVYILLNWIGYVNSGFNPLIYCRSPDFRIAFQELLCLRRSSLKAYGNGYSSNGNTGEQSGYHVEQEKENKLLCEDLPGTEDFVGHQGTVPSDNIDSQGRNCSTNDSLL
In short: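 Cells (CHO, stable ADRB2 overexpression) incubated 18-20hr at 37C; compounds added from DMSO; agonist mix (1nM isoproterenol, 100uM IBMX, 25uM Ro-20-1724) added; 0.5hr RT; d2-cAMP and anti-cAMP-cryptate added; 1hr RT; 665/615 nm read.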

[13] = target: D(2) dopamine receptor (Homo sapiens) (UniProt P14416); assay: Dopamine D2 receptor (DRD2) small molecule antagonists, cell-based qHTS assay (AID 1963595; active = well fitted inhibition curve with a large enough effect in the signal ratio in the repeat runs, with a control signal flat; the % refers to the signal ratio; note: potency is the fitted concentration of half-maximal effect)
Sequence of D(2) dopamine receptor (Homo sapiens) (P14416 whole entry, looked up): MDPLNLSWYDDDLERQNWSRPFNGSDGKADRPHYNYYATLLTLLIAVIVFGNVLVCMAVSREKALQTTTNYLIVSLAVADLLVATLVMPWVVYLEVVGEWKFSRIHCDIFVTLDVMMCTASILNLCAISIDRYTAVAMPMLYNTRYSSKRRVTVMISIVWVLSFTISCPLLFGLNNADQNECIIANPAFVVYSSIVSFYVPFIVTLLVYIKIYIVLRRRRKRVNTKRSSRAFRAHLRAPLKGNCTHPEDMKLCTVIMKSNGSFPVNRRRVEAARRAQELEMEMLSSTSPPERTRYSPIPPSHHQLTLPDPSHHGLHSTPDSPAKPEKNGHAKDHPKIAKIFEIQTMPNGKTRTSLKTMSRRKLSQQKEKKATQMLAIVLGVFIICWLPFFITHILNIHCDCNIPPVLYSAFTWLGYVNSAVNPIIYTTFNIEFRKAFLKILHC
In short: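 Cells were plated and grown for 24 h at 37 °C. Ro20-1724 (0.1 mM final) went in first, then compound for 10 min. NKH477 (200 nM) with quinpirole (12 nM) followed for 30 min at RT, then HTRF detection reagents for 1 h.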

[14] = p53 small molecule agonists, cell-based qHTS assay with rat liver microsomes: qHTS cell viability counter screen (AID 1963580); note: nearly all actives have a fitted effect of over 45% in size
In short: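 p53RE-bla HCT-116 cells were exposed 16 h at 37 C to compounds with rat liver microsomes (0.5 mg/mL) and NADPH (0.5 mg/mL). Viability was measured in the same wells as ATP content by CellTiter-Glo luminescence.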

[15] = cAMP Responsive Elements (CRE) small molecule agonists, cell-based qHTS assay (AID 1963590)
In short: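 CRE-bla HEK 293T cells, 2,000/well in DMEM with 10% dialyzed FBS and 25 mM HEPES, pre-incubated 18 h at 37 C, then exposed to compound 3 h at 37 C. Beta-lactamase reporter read with LiveBLAzer B/G FRET substrate after 2 h at room temperature.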

[16] = target: D(2) dopamine receptor (Homo sapiens) (UniProt P14416); assay: Dopamine D2 receptor (DRD2) small molecule agonists, cell-based qHTS assay (AID 1963594); note: nearly all actives have a fitted effect of over 35% in size
In short: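 HEK293 cells stably expressing human DRD2, pre-treated with PDE inhibitor Ro20-1724 (0.1 mM final) and compound 10 min at room temperature, then stimulated with NKH477 (200nM […]) for 30 min. cAMP read by HTRF (665/620 nm).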

[17] = p53 small molecule agonists, cell-based qHTS assay with human liver microsomes: qHTS cell viability counter screen (AID 1963579); note: nearly all actives have a fitted effect of over 45% in size
In short: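 After the 460/530 nm beta-lactamase read, CellTiter-Glo was added to the same wells and luminescence measured after 30 min at room temperature, giving viability of p53RE-bla cells treated 16 h with compounds plus microsomes and NADPH.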

[18] = cAMP Responsive Elements (CRE) small molecule antagonists, cell-based qHTS assay (AID 1963591; active = well fitted inhibition curve with a large enough effect in the signal ratio in the repeat runs, not every such curve was filed as active; the % refers to the signal ratio)
In short: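 CRE-bla HEK293T cells plated 18 h, then given compound plus NKH477 at 0.25 uM final for 3 h at 37C. Beta-lactamase reporter read with LiveBLAzer B/G FRET substrate after 2 h at room temperature.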

[19] = target: Beta-2 adrenergic receptor (Homo sapiens) (UniProt P07550); assay: Adrenergic beta2 receptor (ADRB2) small molecule agonists, cell-based qHTS assay (AID 1963593);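 note: CHO cells stably overexpressing human ADRB2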
In short: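 CHO cells stably over-expressing ADRB2 were plated overnight at 37C, then dosed with compounds plus a stimulation mix containing 100uM IBMX and 25uM Ro-20-1724 for 0.5hr at room temperature. cAMP was measured by HTRF competition, 1hr.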

## CCn1nc(C(=O)O)c(=O)c2cc3c(cc21)OCO3
[1]
  Potency: inactive
[2]
  Potency: inactive
[3]
  Potency: inactive
[4]
  Potency: inactive
[5]
  Potency: inactive
[6]
  Potency: inactive
[7]
  Potency: inactive
[8]
  Potency: inactive
[9]
  Potency: inactive
[10]
  Potency: inactive
[11]
  Potency: inactive
[12]
  Potency: inactive
[13]
  Potency: inactive

## S=C([S-])NCCNC(=S)[S-].S=C([S-])NCCNC(=S)[S-].[Mn+2].[Zn+2]
[1]
  Potency: inactive
[2]
  Potency: inactive
[3]
  Potency: inactive
[4]
  Potency: inactive
[5]
  Potency: inactive
[14]
  Potency: inactive
[6]
  Potency: inactive
[8]
  Potency: inactive
[9]
  Potency: inactive
[10]
  Potency: inactive
[11]
  Potency: inactive
[15]
  Potency: inactive
[12]
  Potency: inactive
[16]
  Potency: inactive

## Fc1ccc(C(c2ccc(F)cc2)N2CCN(C/C=C/c3ccccc3)CC2)cc1
[1]
  Potency: 16.8 µM (active)
[2]
  Potency: inactive
[3]
  Potency: inactive
[4]
  Potency: inactive
[5]
  Potency: inactive
[17]
  Potency: inactive
[6]
  Potency: inactive
[12]
  Potency: inactive
[16]
  Potency: inactive
[13]
  Potency: 16.8 µM (active)

## C[Si](C)(C)O[Si](O)(O)O
[1]
  Potency: inactive
[2]
  Potency: inactive
[3]
  Potency: inactive
[4]
  Potency: inactive
[5]
  Potency: inactive
[17]
  Potency: inactive
[8]
  Potency: inactive
[10]
  Potency: inactive
[11]
  Potency: inactive
[15]
  Potency: inactive
[18]
  Potency: inactive
[12]
  Potency: inactive
[19]
  Potency: inactive
[16]
  Potency: inactive
[13]
  Potency: inactive

## COc1c2occc2c(OC)c2c(=O)cc(C)oc12
[1]
  Potency: inactive
[2]
  Potency: inactive
[3]
  Potency: inactive
[4]
  Potency: inactive
[5]
  Potency: inactive
[14]
  Potency: inactive
[8]
  Potency: inactive
[9]
  Potency: inactive
[10]
  Potency: inactive
[11]
  Potency: inactive
[15]
  Potency: inactive
[12]
  Potency: inactive
[19]
  Potency: inactive
[16]
  Potency: inactive

## CC(=O)Nc1ccc(OCCOCCOc2ccc(NC(C)=O)cc2)cc1
[1]
  Potency: inactive
[2]
  Potency: inactive
[3]
  Potency: inactive
[4]
  Potency: inactive
[5]
  Potency: inactive
[14]
  Potency: inactive
[6]
  Potency: inactive
[8]
  Potency: inactive
[9]
  Potency: inactive
[10]
  Potency: inactive
[11]
  Potency: inactive
[15]
  Potency: inactive
[18]
  Potency: inactive
[12]
  Potency: inactive
[19]
  Potency: inactive
[16]
  Potency: inactive
[13]
  Potency: inactive

## CCCCCCCCCCCCCOC(=O)CCSCCC(=O)OCCCCCCCCCCCCC
[1]
  activity change, negative = cytotoxicity: -1.71% [at 19 µM]
[2]
  activity, positive = activation: 4.84% [at 19 µM]
[3]
  activity change: 1.53% [at 11.8 µM, active compounds read high]
[4]
  activation: 1.75% [at 15.8 µM]
[5]
  activation: -0.388% [at 11.8 µM]
[14]
  activity change, negative = cytotoxicity: -0.0386% [at 13.5 µM]
[6]
  activity change, negative = cytotoxicity: -3.06% [at 13.5 µM]
[8]
  activity, negative = inhibition: 1.85% [at 12.7 µM]
[10]
  activity, negative = inhibition: 18% [at 12.6 µM]
[11]
  activation: -0.105% [at 15.8 µM]
[15]
  activation: -0.927% [at 19 µM]
[18]
  activity change, negative = inhibition: -14% [at 18.9 µM]
[12]
  activity change, negative = inhibition: -0.103% [at 19 µM]
[16]
  activation: 5.42% [at 19 µM]
[13]
  activity change, negative = inhibition: -7.07% [at 18.9 µM]

## CN1CCC(=C2c3ccccc3Sc3ccccc32)CC1
[1]
  Potency: inactive
[2]
  Potency: inactive
[3]
  Potency: inactive
[4]
  Potency: inactive
[5]
  Potency: inactive
[14]
  Potency: inactive
[6]
  Potency: inactive
[9]
  Potency: inactive
[15]
  Potency: inactive
[18]
  Potency: inactive
[16]
  Potency: inactive

## CCC(=O)OCCOc1ccccc1
[1]
  Potency: inactive
[2]
  Potency: inactive
[3]
  Potency: inactive
[4]
  Potency: inactive
[5]
  Potency: inactive
[14]
  Potency: inactive
[6]
  Potency: inactive
[8]
  Potency: inactive
[9]
  Potency: inactive
[10]
  Potency: inactive
[11]
  Potency: inactive
[15]
  Potency: inactive
[18]
  Potency: inactive
[12]
  Potency: inactive
[16]
  Potency: inactive
[13]
  Potency: inactive
